Screens deposited in PubChem by several laboratories.
Shown are actives, neighbours in structure and some others; about 1.6% of the full set was active somewhere.
Glyco luc inh: increase of ERlucT glycosylation luciferase signal, primary screen, N-linked glycosylation inhibitor project, D54 ERlucT cells, luminescence, set 2 | 0.23% of 360,000 active | D54 ERlucT glycosylation luciferase reporter, 24 h; percent of 100 nM tunicamycin response | reporter increase, % at 12.5 µM | AID 588692, 2011;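 active means mean luciferase reporter signal, scaled so untreated is 0 and the glycosylation-blocking control 100, at or above a set limit in every replicate; inconclusive means mean reaches the limit but not every replicate does; inactive means mean below the limit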;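 further: luciferase carries N-glycosylation sites so blocking glycosylation raises the light; 0% = median of neutral control wells and 100% = median of 100 nM tunicamycin wells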
ABCB6 inh 2: ABCB6 transporter inhibitors, primary screen, K562-ABCB6 cells, flow cytometry, MLPCN library; ATP-binding cassette sub-family B member 6 (Homo sapiens), Q9NP58; K562-ABCB6 porphyrin accumulation, 1 h; hits give low values; fluorescence ratio to DMSO, % at 10 µM; 0.19% of 360,000 active; AID 602162, 2011;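 active means fluorescence ratio to DMSO below 75%, the collection mean minus 3 SD; inconclusive means too few cells collected in the well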;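 further: signal is porphyrin accumulated inside mitochondria; 100% equals median channel fluorescence of DMSO control wells; lower ratio means ABCB6 inhibition with less porphyrin fluorescence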
RAD54 branch: inhibitors of human RAD54 branch migration, primary screen, biochemical, fluorescence, single point. RAD54 Holliday junction branch migration, FAM/BHQ fluorescence. inhibition, % at 10.4 µM. 0.14% of 360,000 active;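 active means mean normalized replicate activity at least 40 and at least half of replicates scoring 40 or more; inconclusive means only one of the two criteria met; inactive means mean below 40 and under half of replicates reaching 40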;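 further: 0% = median of neutral control wells and 100% = median of positive control wells; inhibitors cause a drop in the FAM fluorescence signal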
Target sequence (Q92698 whole entry, looked up): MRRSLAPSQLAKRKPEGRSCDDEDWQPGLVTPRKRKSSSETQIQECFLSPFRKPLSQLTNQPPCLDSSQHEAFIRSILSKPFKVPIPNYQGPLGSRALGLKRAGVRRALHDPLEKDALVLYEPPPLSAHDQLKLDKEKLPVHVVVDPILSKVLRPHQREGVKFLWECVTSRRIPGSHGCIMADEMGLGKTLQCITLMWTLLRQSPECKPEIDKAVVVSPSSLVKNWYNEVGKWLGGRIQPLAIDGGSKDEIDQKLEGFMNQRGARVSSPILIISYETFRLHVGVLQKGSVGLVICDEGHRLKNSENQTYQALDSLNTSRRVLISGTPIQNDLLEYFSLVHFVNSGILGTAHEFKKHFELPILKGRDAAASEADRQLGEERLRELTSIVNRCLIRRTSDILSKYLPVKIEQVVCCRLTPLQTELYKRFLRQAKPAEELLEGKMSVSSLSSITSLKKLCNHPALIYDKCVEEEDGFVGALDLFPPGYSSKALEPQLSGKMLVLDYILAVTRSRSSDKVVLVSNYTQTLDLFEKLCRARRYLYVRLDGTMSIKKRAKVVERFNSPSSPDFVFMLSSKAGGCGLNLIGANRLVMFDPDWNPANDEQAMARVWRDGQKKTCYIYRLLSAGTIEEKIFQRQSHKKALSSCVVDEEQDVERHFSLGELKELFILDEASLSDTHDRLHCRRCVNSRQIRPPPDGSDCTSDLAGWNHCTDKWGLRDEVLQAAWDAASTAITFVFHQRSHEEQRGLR
Myeloid diff 2: induction of myeloid progenitor differentiation, primary screen, cell-based, flow cytometry, MLPCN library | ER-HoxA9 myeloid progenitors, lysozyme-GFP differentiation | calls only at 10 µM | 1% of 360,000 active | AID 624256, 2012;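 active means normalized GFP-positive differentiation at or above the plate's own cutoff, the solvent-only control mean plus 3 SD; inconclusive means no clear call, values can overlap the other calls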;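 further: cells exposed to compound for four days before flow analysis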
Vif imaging: HIV Vif self-association inhibitors, primary screen, imaging, HEK293T, single point; AID 602346, 2012; 0.35% of 340,000 active; inhibition, % at 7.49 µM; HEK293T cells, Vif self-association by quenched fluorescence, 24 h; in the data active means inhibition above about 50%, passing the limit was not always enough; inconclusive means no clear call, values can overlap the other calls; inactive means below about 31%
Active calls of the source: *; i = inactive; ? = inconclusive; / = no result given; + = active, no number.

SMILES	Glyco luc inh	ABCB6 inh 2	RAD54 branch	Myeloid diff 2	Vif imaging
O=C(Cc1ccc(Cl)cc1Cl)NC1CCCCCC1	-5	99	-1	+	3
CCCN1C(=O)/C(=C/c2c(NCCCOC(C)C)nc3c(C)cccn3c2=O)SC1=S	2	i	-14	+	21
CC(NC(=O)CSc1nc2c(c(C(F)(F)F)n1)CCc1ccccc1-2)c1ccccc1 (stereo unspecified)	-6	91	8	i	63*
O=C1NC[C@H](c2ccccc2)OC(=O)[C@H](Cc2ccc(F)cc2)CC/C=C/C[C@@H]1CC(=O)N(CCO)Cc1ccccc1	0	93	12	+	-1
Cc1ccc(C(=O)NC(CCc2ccccc2)C(=O)O)cc1 (stereo unspecified)	1	104	-11	i	118*
Cc1ccc(Nc2ncnc3sc(C)c(C)c23)cc1C	-3	95	/	+	5
O=c1[nH]c(=O)n(C2CC(O)C(CO)O2)cc1I (stereo unspecified)	81*	102	/	/	16
COc1cc(NS(=O)(=O)c2ccc3c(c2)oc(=O)n3C)cc(OC)c1OC	4	96	9	+	-16
CCCS(=O)(=O)c1cnc(C2COc3ccccc3O2)nc1N (stereo unspecified)	-18	90	3	i	80*
O=C(Nc1cccc(-c2nc3ccccc3[nH]2)c1)c1cccc(NC(=O)c2ccco2)c1	-17	89	4	i	72*
O=[N+]([O-])c1ccccc1-c1ccc(/C=N/n2cnnc2)o1	0	97	12	i	/
O=C(c1ccc(CSc2nc3ccncc3[nH]2)cc1)N1CCN(c2cccc(Cl)c2)CC1	-3	93	-6	+	-11
NNC(=O)c1nc(-c2ccccc2)cc(-c2ccccc2)n1	47*	90	-10	i	-4
CC(C)c1ccc(NC(=O)CN2C(=O)NC3(CCCCCCC3)C2=O)cc1	37*	97	-4	i	12
O=C([C@@H]1[C@@H](CO)[C@@H]2Cn3c(ccc(-c4ccccc4F)c3=O)[C@H]1N2C(=O)C1CC1)N1CCOCC1	/	/	-8	/	/
CCC(=O)N[C@@H]1C=C[C@@H](CC(=O)NCc2ccccc2F)O[C@H]1CO	/	/	7	/	/
Cc1ccc(Cn2cc(CN3CC(N4CCCCC4)CS3(=O)=O)nn2)cc1 (stereo unspecified)	/	99	/	i	/
CC(=O)c1cccc(NC(=O)CSc2ncc(C(=O)Nc3ccccc3)c(=O)n2C)c1	30*	92	5	i	3
Brc1ccc(C2=Nn3c(nnc3-c3n[nH]c4c3CCC4)SC2)cc1	42*	91	4	i	13
CCCCOc1ccc(-c2cc(C(F)(F)F)c(C#N)c(SCC(=O)O)n2)cc1	1	123	/	+	0
NC(=O)C1CCN(c2nc(-c3ccccc3F)cs2)CC1	0	101	2	i	-6
O=[N+]([O-])c1ccc(NCCOc2ccccc2Cl)nc1	-1	196	8	+	-1
Cc1ccc(C(=O)N/C(=C\c2sccc2C)C(=O)NCc2ccco2)cc1	2	101	1	i	51*
N#C/C(=C/C1=C(N2CCOCC2)C(=C/c2ccccc2)/CC1)C(=O)Nc1ccccc1F	-9	i	-6	+	14
Cc1nc(S/C(=C/c2ccc(-c3cc(Cl)ccc3C)o2)C(=O)O)n[nH]1	1	99	/	i	52*
SMILES	Glyco luc inh	ABCB6 inh 2	RAD54 branch	Myeloid diff 2	Vif imaging
COc1ccc(C#Cc2ccc3c(c2)[C@]2(C(=O)N3)[C@H](c3ccc(OCCO)cc3)N3[C@H](c4ccccc4)[C@H](c4ccccc4)OC(=O)[C@H]3[C@@H]2C(=O)NC[C@H](O)c2ccccc2)cc1	/	/	-7	/	/
CN(C)C(=O)[C@@H]1[C@@H](CO)[C@@H]2Cn3c(ccc(-c4ccncc4)c3=O)[C@H]1N2CC1CCCC1	/	/	7	/	/
C[C@@H]1CN([C@@H](C)CO)C(=O)c2cc(C#CC3CC3)cnc2O[C@H]1CN(C)Cc1ccccc1C(=O)O	/	/	2	/	/
CCN(CC)CCN(C(=O)/C=C/c1cccs1)c1nc2ccc(F)cc2s1	0	101	-1	i	-1
c1ccc(-n2ncc3c(NCc4ccco4)ncnc32)cc1	11	85	-5	i	-2
COCC(=O)Nc1ccc2c(c1)C(=O)N(C)C[C@H](OC)[C@@H](C)CN(C(=O)c1cnccn1)[C@@H](C)CO2	/	/	-2	/	/
CN1C(=O)c2cc(NC(=O)c3ccccc3Cl)ccc2OC[C@@H]2O[C@H](CC(=O)O)CC[C@@H]21	/	/	8	/	/
CC(=O)C1=C(C)NC(SCC(=O)c2ccc(Cl)c(Cl)c2)=C(C#N)C1c1ccco1 (stereo unspecified)	-4	129	-4	+	82*
CC(C)(C)C(=O)Nc1ccc(N2CCN(C(=O)c3cccs3)CC2)cc1	-1	128	1	+	-7
CNc1cc(NS(=O)(=O)c2ccc(N)cc2)nc(NC)n1	2	96	-16	i	53*
O=C(N/N=C\c1ccc([N+](=O)[O-])o1)c1cncc(Br)c1	23	102	0	i	?
COc1cc(Nc2cccc(-c3ccccc3)n2)cc(OC)c1OC	3	100	-2	i	12
COC(=O)[C@@]12C[C@@H](CC(=O)NCCCCc3ccccc3)C(=O)N(Cc3ccc4c(c3)OCO4)C1=CCC(C)(C)C2	/	/	/	+	/
CC(C)CN(C(=O)COC(=O)C12CC3CC(CC(O)(C3)C1)C2)c1c(N)n(Cc2ccccc2)c(=O)[nH]c1=O	1	100	-8	i	/
C[C@@H]1CN([C@@H](C)CO)C(=O)Cc2cc(NS(C)(=O)=O)ccc2O[C@@H]1CN(C)Cc1ccc(C(=O)O)cc1	/	/	-2	/	/
COc1ccc(CCC(=O)NCCc2ccc(Cl)cc2)cc1	1	98	-19	i	12
C[C@@H]1CN([C@H](C)CO)C(=O)c2cc(/C=C/c3ccccc3)cnc2O[C@@H]1CN(C)C(=O)NC1CCCCC1	/	/	-23	/	/
CN1C(=O)c2cc(NC(=O)c3ccc(C#N)cc3)ccc2OC[C@H]2O[C@@H](CC(=O)NCc3ccc4c(c3)OCO4)CC[C@@H]21	/	/	-1	/	/
CCN(CC)C(=O)COc1ccc(N(C)S(=O)(=O)c2ccc(NC(C)=O)cc2)cc1	1	92	/	i	-3
Cc1nn(CC(C)C)c(Cl)c1C(=O)N(c1ccc(Cl)cc1F)S(C)(=O)=O	26*	93	9	i	-6
Cc1cc(NC(=O)c2cncc(Br)c2)ccc1NC(=O)c1cc2ccccc2o1	-10	97	9	i	104*
O=c1oc2ccccc2c(Nc2cc3ccccc3cc2O)c1[N+](=O)[O-]	9	98	/	/	-12
CC(=O)Nc1sc(C)c(C)c1C(=O)OCC(=O)Nc1ccccc1	85*	99	-4	i	-9
COc1cccc(CNC(=O)CCCn2ncn3c(cc4occc43)c2=O)c1	-1	98	3	+	3
